In PubChem BioAssay (NCI):
This is part of a sample that, as a whole, favours compounds with a hit. Of some 83,000 tested, about 20% had one in any assay.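 Testing used 96-well plates and a 48-hour single-concentration exposure. Example: -40 means 40% of the starting cells died.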 Values without a mark were called inactive. Calls of active or inactive are those of the source. Rule for the calls: active = growth percent below 10; inactive = the rest.

test system: NCI/ADR-RES ovarian; test: NCI-60 one-dose screen, 48 h (100 = growth as untreated, 0 = no growth, -100 = all killed); conditions: 10 µM unless noted

| SMILES | growth |
| --- | --- |
| O=c1oc2ccc([N+](=O)[O-])cc2cc1Br | 108% |
| O=C1/C(=C/c2ccccc2Br)COc2ccc(O)c(O)c21 | 7.97% (active) |
| COc1cc2c(c(OC)c1OC)-c1ccc(OC)c(=O)cc1[C@@H](NC(=O)CCl)CC2 | -39.4% (active) |
| CCCCNc1ccc(C#N)c(OCCN(CC)CC)c1 | 98.4% |
| O=C(c1ccccc1)C1C(=O)N2C(=S)N(c3ccccc3)C(=O)C2C1c1ccc(Cl)cc1 (configuration not stated) | 96.4% |
| CCOc1ccc(NC(=O)CSc2oc(-c3ccccc3)nc2S(=O)(=O)c2ccc(F)cc2)cc1 | 67.3% |
| COc1cc(-n2cc(-c3cc(O)c(C/C=C(\C)CCC=C(C)C)c(O)c3)nn2)cc2c1O[C@]1(C)CC[C@@H](O)C(C)(C)[C@H]1C2 | 17.3% |
| CCOC(=O)/C=C1\S/C(=N\Nc2cc(=O)[nH]c3ccc(Cl)cc23)N(c2ccccc2)C1=O | 101% |
| O=c1oc2c(cnc3ccccc32)cc1-c1ccsc1 | 109% |
| C=CCc1c2c(c(OC)c3ccoc13)C(=O)/C(=C/c1ccccc1OC)O2 | 35.2% |
| CC(=O)Nc1nc2ccc(NS(=O)(=O)c3cccc4c(N(C)C)cccc34)cc2[nH]1 | 97.7% |
| O=C1C(Cl)=C(Oc2ccccc2)C(=O)c2ccccc21 | 88.6% |
| O=C(O)/C(=C\c1ccc(Cl)cc1)c1ccc(Cl)cc1 | 90.1% |
| OCc1cccc(-c2ccc3ncc(-c4nc(NC5CC5)ncc4F)n3c2)c1 | -3.01% (active) |
| C=CCn1cc(-c2nc3ccccc3s2)c2cc(-c3ccc4c5c(cccc35)C(=O)N(N)C4=O)ccc21 | 96.5% |
| Cc1ccc(C(C(N)=O)C(C(N)=O)c2ccccc2)cc1 (configuration not stated) | 122% |
| CC(C)n1cnc2c(=S)nc[nH]c21 | 133% |
| CC(C)N1CN2C(=S)NC3C2N(C1)C(=S)N3C (configuration not stated) | 106% |
| S=C1CCSC(=S)N1CCCN1C(=S)CCSC1=S | 80.7% |

| SMILES | growth |
| --- | --- |
| CCN1CCN(Cc2cn(CC(=O)Nc3ccc4c(ccn4Cc4ccccc4)c3)nn2)CC1 | 108% |
| CCOC(=O)CSc1ncnc2c1c(-c1ccccc1)c(-c1ccccc1)n2-c1ccc(C)cc1 | 98.4% |
| O=C1/C(=C/c2ccc(Cl)c(Cl)c2)CN(C(=O)C(Cl)Cl)C/C1=C\c1ccc(Cl)c(Cl)c1 | 3.64% (active) |
| CCO/C=N/C1=C(C#N)C(c2ccc(OC)cc2)c2sc3c(F)cccc3c2O1 (configuration not stated) | 16.9% |
| COc1ccc(C(c2cc(OC)c(OC)c(OC)c2)N2CCN(c3ccccc3)CC2)cc1 (configuration not stated) | 85.9% |
| CCN(CC)CCOc1ccc(C(=C(C)c2ccc(Cl)cc2)c2ccc(OCCN(CC)CC)cc2)cc1 | -68.2% (active) |
| CN1CCN(C(=O)c2ccc(NC(=O)Nc3ccc(-c4nc(N5CCOCC5)c5cccn5n4)cc3)cc2)CC1 | 60.5% |
| Cc1ccc(S(=O)(=O)N2CCCC2CO)cc1 (configuration not stated) | 56.7% |
| Nc1c(C(=O)Nc2ccccc2Cl)sc2nc3c(cc12)C(O)CCC3 (configuration not stated) | 18.8% |
| Cc1nc2sc(C(=O)Nc3ccccc3)c(N)c2cc1C(=O)c1ccccc1 | 37.8% |
| O=C1CC(N2C(=O)/C(=C/C(Cl)=C\c3ccc([N+](=O)[O-])cc3)SC2=S)C(=O)N1c1ccc(Cl)cc1 (configuration not stated) | 8.17% (active) |
| Cc1ccc(Cl)cc1Nc1nc(C(F)(F)F)ccc1C(=O)N/N=C/c1cccnc1 | 13.9% |
| CC(C)(C)n1cc(-c2ccnc(NCCCNS(=O)(=O)c3ccc(F)cc3)c2)c(-c2cccc(F)c2)n1 | 52% |
| COC(=O)/C(CCC=C(C)C)=C1\[C@@H](OC(C)=O)C[C@@]2(C)[C@H]1C[C@@H](O)[C@H]1[C@@]3(C)CC[C@H](NCCN)[C@@H](C)[C@@H]3CC[C@@]12C | 93.4% |
| C=C1C(=O)O[C@H]2[C@H]1CC/C(COC(=O)NCc1ccc(Cn3c(=O)sn(CCI)c3=O)cc1)=C\CC[C@@]1(C)O[C@@H]21 | 101% |
| COc1cc(-c2nc(SCC(C)C)nc(Nc3cccc4ccccc34)c2C#N)cc(OC)c1OC | 98.8% |
| Oc1c(Cl)cc(Cl)c2ccc(Cn3cc(-c4ccc(C(F)(F)F)cc4)nn3)nc12 | 100% |
| CC1(C)CC2=C3C=C[C@@H]4[C@@]5(C)CCC(=O)C(C)(C)[C@@H]5CC[C@@]4(C)[C@]3(C)CC[C@@]2(C(=O)O)CC1=O | 93.5% |
